Drawing on publication PMC4081100, “A DNA-binding-site landscape and regulatory network analysis for NAC transcription factors in Arabidopsis thaliana”, this text covers binding signal for 7 sequences.

Holding throughout (experiment): universal protein binding microarray (PBM); transcription factors of Arabidopsis thaliana; high values mean tight binding
Holding throughout (conditions): protein: recombinant; tags: GST; chain copies: 2; dsDNA, one strand shown

One assay addresses T1, GST-ANAC092(1-176) (Arabidopsis thaliana, UniProt Q9FKA0 1-176).
T1 sequence: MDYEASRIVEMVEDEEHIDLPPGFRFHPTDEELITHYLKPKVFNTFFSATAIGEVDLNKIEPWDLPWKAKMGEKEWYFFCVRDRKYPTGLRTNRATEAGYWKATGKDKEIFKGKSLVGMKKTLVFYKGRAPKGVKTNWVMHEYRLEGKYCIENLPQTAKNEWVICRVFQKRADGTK
An outline of the steps: (§1)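 Binding is expressed as the normalised enrichment score (E-score). Proteins carrying a GST tag, whether NAC-domain, full-length or DNA-binding-domain forms, were induced in cells, and zinc acetate was added for zinc-finger proteins. After purification on glutathione–Sepharose 4B and quantification by A280 or anti-GST western blot, each was applied in duplicate at 200 to 500 nM final to custom all-10-mer Agilent 4 × 180K arrays made double-stranded by primer extension. Gapped and ungapped 8-mers were scored.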

The target of another assay is T2, GST-ANAC019 NAC domain (Arabidopsis thaliana, UniProt Q9C932 14-162).
T2 sequence: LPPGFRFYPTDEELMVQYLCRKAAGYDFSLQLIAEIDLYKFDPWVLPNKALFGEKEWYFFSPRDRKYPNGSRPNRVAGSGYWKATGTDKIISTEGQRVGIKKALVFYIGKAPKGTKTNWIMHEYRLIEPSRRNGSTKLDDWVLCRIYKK
An outline of the steps:
as §1

The next assay deals with T3, GST-ANAC055(1-171) (Arabidopsis thaliana, UniProt Q9LDY8 1-171).
T3 sequence: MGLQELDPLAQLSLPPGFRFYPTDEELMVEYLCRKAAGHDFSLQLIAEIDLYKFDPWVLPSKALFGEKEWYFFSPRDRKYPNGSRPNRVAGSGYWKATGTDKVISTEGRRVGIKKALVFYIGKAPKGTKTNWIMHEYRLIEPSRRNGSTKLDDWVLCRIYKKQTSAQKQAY
Summed up: as §1

For another assay, the target named is T4, GST-ATAF1 NAC domain (Arabidopsis thaliana, UniProt Q39013 7-158).
T4 sequence: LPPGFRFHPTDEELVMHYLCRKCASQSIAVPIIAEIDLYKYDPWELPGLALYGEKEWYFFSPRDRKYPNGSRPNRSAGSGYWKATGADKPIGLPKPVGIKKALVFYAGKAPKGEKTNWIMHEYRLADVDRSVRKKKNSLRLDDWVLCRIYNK
Summed up: as §1

The target of assay [1] is T5, GST-ANAC092(1-285) full length (Arabidopsis thaliana, UniProt Q9FKA0 1-285).
T5 sequence: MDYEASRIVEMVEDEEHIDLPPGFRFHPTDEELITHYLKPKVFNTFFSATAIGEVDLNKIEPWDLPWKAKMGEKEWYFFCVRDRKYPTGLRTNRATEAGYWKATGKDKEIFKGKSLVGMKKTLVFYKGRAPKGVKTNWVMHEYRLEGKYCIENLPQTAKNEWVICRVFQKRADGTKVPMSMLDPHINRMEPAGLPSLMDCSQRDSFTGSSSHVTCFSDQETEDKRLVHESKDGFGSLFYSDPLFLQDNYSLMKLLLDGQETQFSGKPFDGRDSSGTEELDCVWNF
An outline of the steps: as §1

The target of the next assay is T6, GST-NAP(1-166) (Arabidopsis thaliana, UniProt O49255 1-166).
T6 sequence: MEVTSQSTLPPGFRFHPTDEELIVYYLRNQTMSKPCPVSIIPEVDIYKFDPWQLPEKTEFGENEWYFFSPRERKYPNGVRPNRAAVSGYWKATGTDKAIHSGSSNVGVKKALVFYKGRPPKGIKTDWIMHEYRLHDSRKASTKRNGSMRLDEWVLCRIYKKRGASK
An outline of the steps: as §1

A further assay concerns the target T7, GST-NST2(1-184) (Arabidopsis thaliana, UniProt Q9M274 1-184).
T7 sequence: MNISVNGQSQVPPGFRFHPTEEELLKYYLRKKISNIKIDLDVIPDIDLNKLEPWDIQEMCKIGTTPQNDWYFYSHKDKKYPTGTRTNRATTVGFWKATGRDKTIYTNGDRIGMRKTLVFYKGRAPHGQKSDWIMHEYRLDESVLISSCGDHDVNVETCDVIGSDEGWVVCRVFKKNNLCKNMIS
Summed up: as §1

The target in a further assay is T8, GST-SND1(1-203) (Arabidopsis thaliana, UniProt Q9LPI7 1-203).
T8 sequence: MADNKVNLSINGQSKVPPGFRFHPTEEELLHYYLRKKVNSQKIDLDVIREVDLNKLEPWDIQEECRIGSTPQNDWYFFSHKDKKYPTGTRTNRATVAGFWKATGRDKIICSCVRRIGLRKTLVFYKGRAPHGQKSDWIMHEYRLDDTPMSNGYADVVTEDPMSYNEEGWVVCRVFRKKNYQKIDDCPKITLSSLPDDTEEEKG
An outline of the steps: as §1

Another assay addresses T9, GST-VND3 NAC domain (Arabidopsis thaliana, UniProt Q9FH59 12-162).
T9 sequence: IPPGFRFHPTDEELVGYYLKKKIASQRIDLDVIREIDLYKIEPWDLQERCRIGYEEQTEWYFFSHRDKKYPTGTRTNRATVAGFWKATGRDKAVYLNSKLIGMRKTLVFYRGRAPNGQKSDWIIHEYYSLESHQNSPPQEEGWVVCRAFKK
Summed up:
as §1

In the next assay the target is T10, GST-VND7 NAC domain (Arabidopsis thaliana, UniProt Q9C8W9 9-158).
T10 sequence: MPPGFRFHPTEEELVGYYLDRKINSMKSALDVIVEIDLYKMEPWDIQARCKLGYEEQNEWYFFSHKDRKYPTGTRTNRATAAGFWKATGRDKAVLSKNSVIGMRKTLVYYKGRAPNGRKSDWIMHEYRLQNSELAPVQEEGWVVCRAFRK
Summed up:
as §1

Take ACGCAATC: the binding signal with GST-ANAC092(1-176) came out at 0.48 E-score; with GST-ANAC019 NAC domain, 0.285 E-score; with GST-ANAC055(1-171) it was 0.343 E-score; with GST-ATAF1 NAC domain it was 0.298 E-score; in [1], 0.485 E-score; with GST-NAP(1-166), 0.386 E-score. The binding signal with GST-NST2(1-184) was found to be 0.384 E-score; with GST-SND1(1-203) it was 0.474 E-score; with GST-VND3 NAC domain it was 0.355 E-score; in the assay with GST-VND7 NAC domain, 0.38 E-score.

Regarding CTACACGC, the binding signal is 0.361 E-score in the assay with GST-ANAC092(1-176); 0.11 E-score with GST-ANAC019 NAC domain; 0.0947 E-score with GST-ANAC055(1-171); 0.186 E-score with GST-ATAF1 NAC domain; 0.425 E-score in assay [1]; 0.192 E-score with GST-NAP(1-166). For the same sequence, the binding signal in the assay with GST-NST2(1-184) amounted to 0.235 E-score; in the assay with GST-SND1(1-203) it was 0.307 E-score; with GST-VND3 NAC domain, 0.147 E-score; in the assay with GST-VND7 NAC domain, 0.0812 E-score.

On to ACGTAAAC, for which the binding signal came to 0.397 E-score with GST-ANAC092(1-176); 0.427 E-score with GST-ANAC019 NAC domain; 0.355 E-score in the assay with GST-ANAC055(1-171); 0.321 E-score with GST-ATAF1 NAC domain; 0.43 E-score in assay [1]; 0.368 E-score with GST-NAP(1-166). The binding signal worked out at 0.317 E-score with GST-NST2(1-184), 0.404 E-score with GST-SND1(1-203), 0.402 E-score in the assay with GST-VND3 NAC domain and 0.266 E-score with GST-VND7 NAC domain.

Turning to CACGGCAG, the binding signal in the assay with GST-ANAC092(1-176) was found to be 0.39 E-score; with GST-ANAC019 NAC domain, 0.457 E-score; with GST-ANAC055(1-171), 0.403 E-score; with GST-ATAF1 NAC domain, 0.307 E-score; in assay [1], 0.426 E-score; in the assay with GST-NAP(1-166), 0.227 E-score. In addition, the binding signal was found to be 0.0722 E-score with GST-NST2(1-184), 0.11 E-score in the assay with GST-SND1(1-203), 0.412 E-score with GST-VND3 NAC domain and 0.384 E-score in the assay with GST-VND7 NAC domain.

As to AACACGGA, the binding signal in the assay with GST-ANAC092(1-176) is 0.298 E-score; in the assay with GST-ANAC019 NAC domain it was 0.413 E-score; in the assay with GST-ANAC055(1-171), 0.397 E-score; with GST-ATAF1 NAC domain, 0.299 E-score; in [1] it was 0.274 E-score; with GST-NAP(1-166) it was 0.268 E-score. The binding signal in the assay with GST-NST2(1-184) was determined as 0.173 E-score; in the assay with GST-SND1(1-203), 0.0986 E-score; with GST-VND3 NAC domain, 0.319 E-score; with GST-VND7 NAC domain, 0.362 E-score.

As to CACGGCAC, the binding signal in the assay with GST-ANAC092(1-176) turned out to be 0.462 E-score; with GST-ANAC019 NAC domain, 0.484 E-score; in the assay with GST-ANAC055(1-171) it was 0.484 E-score; in the assay with GST-ATAF1 NAC domain, 0.432 E-score; in assay [1] it was 0.474 E-score; with GST-NAP(1-166) it was 0.478 E-score. In addition, the binding signal with GST-NST2(1-184) came out at 0.292 E-score; with GST-SND1(1-203), 0.203 E-score; with GST-VND3 NAC domain it was 0.458 E-score; with GST-VND7 NAC domain it was 0.485 E-score.

For GCGTGTTA, the binding signal is 0.415 E-score with GST-ANAC092(1-176); 0.214 E-score with GST-ANAC019 NAC domain; 0.174 E-score in the assay with GST-ANAC055(1-171); 0.141 E-score in the assay with GST-ATAF1 NAC domain; 0.432 E-score in assay [1]; 0.227 E-score with GST-NAP(1-166). Also, the binding signal amounted to 0.178 E-score in the assay with GST-NST2(1-184), 0.199 E-score in the assay with GST-SND1(1-203), 0.212 E-score in the assay with GST-VND3 NAC domain and 0.113 E-score in the assay with GST-VND7 NAC domain.
